Hits are enriched below; roughly 31% of the tested compounds scored in any of these assays.
CYP2C9 inh: blockers of cytochrome P450 2C9 activity – biochemical, luminescence, ADME assay, primary screen. AID 777, 2007. CYP2C9 Supersomes, luciferin-H conversion. P11712. hit rate 20% among 96,000. inhibition, % at 5 µM;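 active means blocking of liver enzyme CYP2C9 beyond about 50% at 5 µM, limit read from the data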
Target sequence (P11712 whole entry, looked up): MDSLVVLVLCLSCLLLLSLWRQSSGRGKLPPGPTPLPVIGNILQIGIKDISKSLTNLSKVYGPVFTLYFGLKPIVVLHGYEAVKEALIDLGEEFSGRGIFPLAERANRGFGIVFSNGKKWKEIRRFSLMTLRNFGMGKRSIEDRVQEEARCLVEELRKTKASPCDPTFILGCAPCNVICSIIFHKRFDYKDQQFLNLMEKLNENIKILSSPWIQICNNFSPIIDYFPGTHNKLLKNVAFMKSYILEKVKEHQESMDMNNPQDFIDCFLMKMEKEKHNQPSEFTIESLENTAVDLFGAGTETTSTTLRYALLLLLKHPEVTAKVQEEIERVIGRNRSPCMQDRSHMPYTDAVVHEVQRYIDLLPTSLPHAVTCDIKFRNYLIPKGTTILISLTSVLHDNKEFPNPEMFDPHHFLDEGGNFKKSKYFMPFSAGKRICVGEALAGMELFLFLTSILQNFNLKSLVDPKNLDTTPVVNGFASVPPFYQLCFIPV
CYP2C19 act: human CYP2C19 activators, primary screen, biochemical, luminescence. recombinant CYP2C19, luciferin-H EGE luminescence; active compounds read high; 0 = fully inhibited enzyme, 1 = untreated enzyme. Cytochrome P450 2C19 (Homo sapiens), P33261. AID 1025, 2008. activation factor at 5 µM. 96,000 tested, under 10 active;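 active means activation factor of at least 2 at 5 µM in the primary screen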
CYP2C9 act: human CYP2C9 activators, primary screen, biochemical, luminescence | Cytochrome P450 2C9 (Homo sapiens), P11712 | activation factor at 5 µM | recombinant CYP2C9, luciferin-H conversion; active compounds read high; factor 1 = untreated enzyme, 0 = blocked | hit rate 1.4% among 96,000 | AID 1024, 2008;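 active means activation factor of 2 or more for CYP2C9 at a 5 µM dose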
CYP2C19 inh: blockers of cytochrome P450 2C19 activity – biochemical, luminescence, ADME assay, primary screen. CYP2C19 Supersomes, luciferin-H EGE luminescence, 30 min. inhibition, % at 5 µM. hit rate 21% among 96,000. AID 778, 2007;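 active means CYP2C19 inhibition above a set limit at 5 µM in the primary screen, cut at about 50% in these data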
Numbers stand for hits; 0 = inactive.

SMILES	CYP2C9 inh	CYP2C19 act	CYP2C9 act	CYP2C19 inh
Cc1cc(-n2c(C)cc(C(=O)CSc3nnc4sc5ccccc5n34)c2C)no1	0	0	0	87
COc1cc(OC)c(NC(=O)CCc2ccccc2)cc1Cl	0	0	0	84
COc1ccccc1CN(Cc1cc2cc(C)ccc2[nH]c1=O)Cc1nnnn1CC1CCCO1 (stereo not drawn)	56.5	0	0	0
O=C(COC(=O)Cn1cnc2ccccc21)NCCc1ccc(Cl)cc1	0	0	0	0
Cc1[nH]c(=O)[nH]c(=O)c1S(=O)(=O)N1CCC(C(=O)N2CCN(Cc3ccccc3)CC2)CC1	0	0	0	0
CCc1ccc(-c2cc(C(F)(F)F)n3nc(C(=O)Nc4cnn(Cc5ccc(C)cc5)c4)cc3n2)s1	0	0	0	0
CCCc1[nH]nc2c1C(c1ccccc1OC)C(C#N)=C(N)O2 (stereo not drawn)	0	0	0	0
COCCn1c(-c2ccc(OC)cc2)nc2ccccc21	0	0	0	0
CCCCC(=O)Nc1ccc(C(=O)NNC(=O)c2ccccc2Br)cc1	0	0	0	0
CCOC(=O)C1CCN(C(c2cccnc2)c2c(NC(=O)c3ccco3)sc(C)c2C)CC1 (stereo not drawn)	82	0	0	60
Cc1cc(OCCCCCNCCO)cc(C)c1Cl	0	0	0	0
O=C(NCCc1c[nH]c2ccccc12)c1ccc(S(=O)(=O)NCc2ccco2)cc1	83.5	0	0	83.5
COc1ccccc1N(CC(=O)NCCSC(C)(C)C)S(C)(=O)=O	0	0	0	0
Cc1ccccc1NC(=O)Cc1nc(CSc2nnc(C3CCCCC3)n2N)cs1	84	0	0	55
Fc1ccccc1CSc1nc2ncccc2[nH]1	0	0	0	66
Cn1c(=O)n(C)c2cc(NC(=O)CCl)ccc21	0	0	0	0
COc1cc(NC(=O)c2ccc(-c3ccc(Br)cc3)o2)ccc1NC(=O)C(C)C	0	0	0	54
CC(C)(C)n1nc2c(c1NC(=O)c1cccc(C(F)(F)F)c1)CS(=O)C2 (stereo not drawn)	0	0	0	0
CCOC(=O)CSC1=C(C#N)C(c2ccccc2OCC)C(C(=O)OCC)C(=O)N1 (stereo not drawn)	84.5	0	0	98.8
CN(Cc1ccccc1)C(=O)c1ccccc1NC(=O)c1ccccc1	0	0	0	0
CCOC(=O)N1CCN(Cc2nc3c(c(=O)[nH]c(=O)n3C)n2Cc2ccccc2C)CC1	0	0	0	0
COc1cc(C(=O)Nc2ccc(Br)cc2C(=O)c2cc(OC)c(OC)c(OC)c2)cc(OC)c1OC	93.0	0	0	67.9
Cc1ccc(-n2cc(C(C)(C)C)[nH]c2=S)cc1	0	0	0	60
O=c1oc2ccccc2n1CCc1ccccc1	0	0	0	86
COC(=O)c1ccccc1NC(=O)C(C)NS(=O)(=O)c1ccc(OC)cc1 (stereo not drawn)	0	0	0	57
SMILES	CYP2C9 inh	CYP2C19 act	CYP2C9 act	CYP2C19 inh
COC(=O)c1cc2oc3ccccc3c2n1Cc1ccccn1	51.2	0	0	73.4
COCCNc1oc(-c2ccc(C)cc2)nc1C#N	86	0	0	86
COc1ccc(C2C(C(C)=O)=C(C)Nc3ncnn32)cc1OC (stereo not drawn)	0	0	0	0
O=C(CCCN1C(=O)c2ccccc2C1=O)Nc1ccc(S(=O)(=O)N2CCOCC2)cc1	0	0	0	0
CC(=O)Cc1nsc(NC(=O)c2c(-c3ccccc3Cl)noc2C)n1	75	0	0	0
CCN(CC)CCCNC(=O)C1c2ccccc2C(=O)N(C)C1c1ccc(OC)cc1 (stereo not drawn)	0	0	0	0
O=C(CSc1ncccn1)Nc1ccc(S(=O)(=O)N2CCCCC2)cc1	0	0	0	0
CCCc1[nH]nc2c1C(c1ccc(OC)c(Cn3nnc4ccccc43)c1)C(C#N)=C(N)O2 (stereo not drawn)	62.5	0	0	0
CCCc1nc2ccccc2c(=O)n1/N=C/c1ccc(O)cc1	0	0	0	0
CCOc1ccc(-c2nc(-c3cccnc3)no2)cc1OCC	0	0	0	62.5
CS(=O)(=O)N1CCCC(C(=O)NCCCN2CCOCC2)C1 (stereo not drawn)	0	0	0	0
COc1ccccc1CCC(=O)Nc1nc2ccccc2[nH]1	0	0	0	62.2
Cc1ccc2nc(NC(=O)CSc3ncnc4c3oc3ccccc34)sc2c1	0	0	0	0
O=C(C1CCCN(S(=O)(=O)c2cccc3cccnc23)C1)N1CCc2ccccc21 (stereo not drawn)	0	0	0	0
